Screening results deposited in PubChem by National Center for Advancing Translational Sciences (NCATS).
KinaseGlo FLuc – Kinase-Glo luciferase inhibition (counter-screen); Potency, µM (top dose mostly 38.3 µM), for the others: top-dose activity change, negative = inhibition, hits mostly inhibitors; Kinase-Glo luciferase, ATP luminescence, 8 min; 200,000 compounds, 0.28% hits; Q27757; note: % is set by controls: 0 for no effect and ±100 for the full control effect; nearly all actives have a fitted effect of over 60% in size
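Recombinant Kinase-Glo luciferase, 10 uM ATP (linear range), luciferin; imidazole pH 7.2 / KCl / MgCl2 / Tween / BSA buffer; 8 min RT; luminescence.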
SMN2 splice up – SMN2 splice variant enhancement; HEK293 SMN2-luciferase splicing reporter, luminescence, 30-36 h; Potency, µM (series often up to 46.1 µM), for inactives: top-dose activity change, positive = activation, most hits filed as activators; 210,000 compounds, 2.8% hits; AID 1458; note: % of control where 0% means no effect; nearly all actives have a fitted effect of over 55% in size
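HEK293 cells carry an SMN2 minigene-luciferase reporter in which exon 7 inclusion puts luciferase in frame. Cells were seeded at 2000 cells/well, attached for 10-12 hours, then exposed to compounds for 30-36 hours at 37C before ONE-Glo luminescence.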
FLuc counter – counter-screen for miR-21 project: firefly luciferase inhibitors or activators; P08659; purified FLuc, Km substrates, luminescence inhibition; Potency, µM (doses to about 57.5 µM), inactives show at the highest dose activity change, negative = inhibition, actives largely listed as inhibitors; 360,000 compounds, 6.9% hits; AID 588342;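 note: plate controls were vehicle for no effect and reference inhibitor for full effect; nearly all actives have a fitted effect of over 55% in size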
Target sequence (P08659 whole entry, looked up): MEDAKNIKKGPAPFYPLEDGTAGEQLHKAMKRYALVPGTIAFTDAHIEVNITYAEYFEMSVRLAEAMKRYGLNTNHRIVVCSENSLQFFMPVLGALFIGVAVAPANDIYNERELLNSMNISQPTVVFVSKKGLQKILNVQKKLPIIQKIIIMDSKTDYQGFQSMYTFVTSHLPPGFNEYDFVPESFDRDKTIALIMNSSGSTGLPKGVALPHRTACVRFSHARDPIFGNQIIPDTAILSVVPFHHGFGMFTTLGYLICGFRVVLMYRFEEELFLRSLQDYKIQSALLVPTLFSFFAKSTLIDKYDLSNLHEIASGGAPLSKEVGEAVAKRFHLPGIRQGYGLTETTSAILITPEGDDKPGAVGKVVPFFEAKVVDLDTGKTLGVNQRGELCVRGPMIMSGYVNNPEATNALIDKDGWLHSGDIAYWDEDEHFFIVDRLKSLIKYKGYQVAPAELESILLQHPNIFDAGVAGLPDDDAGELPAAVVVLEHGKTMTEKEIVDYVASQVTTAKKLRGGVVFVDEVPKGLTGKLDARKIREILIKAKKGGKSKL
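Purified P. pyralis luciferase (10nM final) with 10uM D-luciferin and 10uM ATP (Km levels) in 50mM Tris acetate pH 7.5, 10mM Mg acetate, 0.01% Tween-20, 0.05% BSA; qHTS 6-point titration, ~60 µM downward; luminescence read.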
ELG1 genotox – induces genotoxicity in HEK293T cells with luciferase-tagged ELG1 | 330,000 compounds, 1.3% hits | Potency, µM (top dose mostly 46 µM), for the others: at the highest dose activity change, positive = activation, hits mostly activators | HEK293T ELG1-luciferase reporter, luminescence, 16 h; note: % of control where 0% means no effect; nearly all actives have a fitted effect of over 60% in size
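DMSO vehicle served as control against compound-treated ELG1-luciferase HEK293T cells; exposure lasted 16 hr at 37 °C and 5% CO2, followed by ONE-Glo luminescence detection after 30 min.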
Rab9 promoter act – activates the Rab9 promoter; Huh7 Rab9 promoter-luciferase reporter, luminescence, 24 h; Potency, µM (series often up to 9.22 µM), inactives show at the top dose activation, negative = inhibition, most hits filed as activators; 320,000 compounds, 2.8% hits; note: % of control where 0% means no effect; nearly all actives have a fitted effect of over 60% in size
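Stable Rab9-luc Huh7, 1500 cells/well, 2 h settle; cmpd in DMSO, 24 h, 37 °C/5% CO2; luciferase reagent 10 min RT; luminescence.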
NPC1 promoter act – activators of NPC1 promoter; 320,000 compounds, 2.4% hits; Huh7 NPC1 promoter luciferase reporter, 24 h; Potency, µM (series often up to 9.22 µM), inactives show top-dose activation, hits mostly activators; AID 485313; note: % of control where 0% means no effect; nearly all actives have a fitted effect of over 60% in size
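Quantitative HTS used a cell-based reporter: Huh7 cells stably bearing the NPC1 promoter upstream of luciferase were treated with compounds for 24 h, and promoter activation was read as luminescence.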
An asterisk follows results filed as active. Compounds with a hit are over-represented: about 7.3% of the library has one in this group of screens. Calls come from the whole dose curve; as a rule, active = well fitted curve in the direction sought with a large enough effect; inconclusive = small, poorly fitted or top-dose-only effect, or another doubt; inactive = no such curve, though single readings can be large; an effect the other way counts as inactive or inconclusive. Potency is the fitted concentration of half-maximal effect.

For Cc1ccc(S(=O)(=O)N(C)C)cc1NC(=O)c1ccc2ccccc2n1 the results were FLuc counter inconclusive, ELG1 genotox -5.8%, Rab9 promoter act 16.7% and NPC1 promoter act 14.4%.
CC(/C=N/NC(=O)c1cccc(F)c1)=C\c1ccccc1 was read as FLuc counter 2.39µM*, ELG1 genotox inconclusive, Rab9 promoter act 0.398µM* and NPC1 promoter act 0.501µM*.
Screening O=C(NCC1CCCO1)c1cccc(Oc2ccccc2)c1 (stereo unspecified) returned FLuc counter 16.9µM*, ELG1 genotox inconclusive, Rab9 promoter act inconclusive and NPC1 promoter act 21.3%.
For Cc1ccccc1-c1ccc(C(=O)Nc2cccc(F)c2)o1 the results were KinaseGlo FLuc -3.5%, SMN2 splice up 13.1%, FLuc counter 9.53µM*, ELG1 genotox inconclusive, Rab9 promoter act 14.9% and NPC1 promoter act 5.6%.
C/C(=N\NC(=O)c1cccc(N/N=C(\C)c2cc(O)ccc2O)c1)c1cc(O)ccc1O was read as KinaseGlo FLuc -2.2%, SMN2 splice up -56.1%, FLuc counter 12µM*, ELG1 genotox -15.5%, Rab9 promoter act -34.9% and NPC1 promoter act -18.3%.
CCN(CC)c1ccc(NC(=O)Nc2ccccc2C(F)(F)F)cc1 was read as KinaseGlo FLuc -7.5%, SMN2 splice up 6.9%, FLuc counter -18.9%, ELG1 genotox 0.2%, Rab9 promoter act 3.16µM* and NPC1 promoter act inconclusive.
`Cc1sc2nc(-c3cccnc3)[nH]c(=O)c2c1-c1ccccc1` gave KinaseGlo FLuc 1.4%, SMN2 splice up 3.1%, FLuc counter inconclusive, ELG1 genotox 7.8%, Rab9 promoter act -0.9% and NPC1 promoter act -2.1%.
CC(C)C(=O)Nc1cccc(C(=O)Nc2ccccc2C(=O)O)c1 was read as KinaseGlo FLuc -2.9%, SMN2 splice up -5.7%, FLuc counter 7.57µM*, ELG1 genotox -0.9%, Rab9 promoter act 15.9% and NPC1 promoter act 6.6%.
O=C(Nc1ccc2c(c1)OCO2)c1cccc2c1C(=O)N(Cc1cccnc1)C2 was read as KinaseGlo FLuc -7.0%, SMN2 splice up -3.5%, FLuc counter 15.1µM*, ELG1 genotox inconclusive, Rab9 promoter act 2.2% and NPC1 promoter act -3.2%.
Screening O=C1OCCC1Sc1nc2ccccc2[nH]1 (stereo unspecified) returned KinaseGlo FLuc 1.9%, SMN2 splice up 10.4%, FLuc counter -3.4%, ELG1 genotox 0.7%, Rab9 promoter act 2.4% and NPC1 promoter act 0.1%.
Screening CSc1ncccc1-c1nc2ccccc2[nH]1 returned KinaseGlo FLuc -9.3%, SMN2 splice up -0.6%, FLuc counter 21.3µM*, ELG1 genotox 11.0%, Rab9 promoter act 25.0% and NPC1 promoter act 19.3%.
Screening C/C(=N\NC(=O)C1CC1)c1ccc2c(c1)OCCO2 returned KinaseGlo FLuc 1.0%, SMN2 splice up 53.7%, FLuc counter -12.2%, ELG1 genotox 15.2%, Rab9 promoter act -32.3% and NPC1 promoter act 9.0%.
O=C(Nc1ccc(N2CCN(C(=O)c3ccccc3)CC2)cc1)c1ccc([N+](=O)[O-])o1 was read as KinaseGlo FLuc -10.3%, FLuc counter -1.6%, ELG1 genotox -2.6%, Rab9 promoter act -2.3% and NPC1 promoter act -7.3%.
`Oc1ccccc1-c1cc(C(F)(F)F)[nH]n1` gave FLuc counter -10.0%, ELG1 genotox -6.1%, Rab9 promoter act 0.9% and NPC1 promoter act -4.1%.
For CC(C)(C)c1nnc(NC(=O)c2cccs2)s1 the results were KinaseGlo FLuc -19.5%, FLuc counter 10.7µM*, ELG1 genotox inconclusive, Rab9 promoter act 2.82µM* and NPC1 promoter act 2.82µM*.
`CC(/C=N/NC(=O)NC1CCCCC1)=C\c1ccccc1` gave KinaseGlo FLuc -2.1%, SMN2 splice up 24.0%, FLuc counter inconclusive, ELG1 genotox 10.5%, Rab9 promoter act 17.6% and NPC1 promoter act 13.7%.
For COC(=O)C1=C(C)N(Cc2ccco2)C(=O)N[C@H]1c1ccccc1 the results were KinaseGlo FLuc -0.8%, SMN2 splice up 1.2%, FLuc counter 5.3%, ELG1 genotox 0.9%, Rab9 promoter act -3.7% and NPC1 promoter act -2.0%.
O=C(Nc1cc2c(cc1Br)OCCCO2)c1ccccc1 was read as KinaseGlo FLuc 1.0%, SMN2 splice up 15.8µM*, FLuc counter 13.5µM*, ELG1 genotox inconclusive, Rab9 promoter act 3.98µM* and NPC1 promoter act 3.55µM*.
